Bioassay records as filed in PubChem BioAssay.
Luc counter: blocks Kinase-Glo luciferase, a counter-screen artifact | Kinase-Glo luciferase, ATP luminescence, 8 min | Q27757 | hit rate 0.28% among 200,000 | Potency, µM (titrated, usually from 38.3 µM), usual class: inhibitors; active = well fitted inhibition curve with a large enough effect; inconclusive = small, poorly fitted or top-dose-only effect; note: nearly all actives have a fitted effect of over 60% in size
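Luminescence was the read-out, taken after 8-minute incubation at ambient temperature. Luciferase turned over luciferin with 10 uM ATP in imidazole pH 7.2 buffer containing KCl, MgCl2, Tween 20 and BSA.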
PNC inhibitor: inhibitors of perinucleolar compartment assembly. activity change (PNC), negative = inhibition, % at 10 µM. PC3M PTB-GFP, PNC prevalence imaging, 16 h; active compounds read low. hit rate 3.1% among 140,000;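 active = readout at or below -70, meaning at least 70% loss of cells showing the perinucleolar compartment, a nuclear body marking cancer cells; inconclusive = readout between -30 and a set limit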
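PC3M cells stably expressing PTB-GFP, 750–1000 cells/well, treated 16 h at 37 °C with compound (23 nl of library stock), in duplicate. After paraformaldehyde fixation and Hoechst stain, imaged at 20x; PNC prevalence scored by image analysis.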
ALDH1A1 inh: blocks purified human ALDH1A1 activity; P00352; AID 1030; Purified ALDH1A1, NADH fluorescence, propionaldehyde substrate; Potency, µM (doses to about 75.3 µM), most hits filed as inhibitors; hit rate 7.3% among 220,000
Target sequence (P00352 whole entry, looked up): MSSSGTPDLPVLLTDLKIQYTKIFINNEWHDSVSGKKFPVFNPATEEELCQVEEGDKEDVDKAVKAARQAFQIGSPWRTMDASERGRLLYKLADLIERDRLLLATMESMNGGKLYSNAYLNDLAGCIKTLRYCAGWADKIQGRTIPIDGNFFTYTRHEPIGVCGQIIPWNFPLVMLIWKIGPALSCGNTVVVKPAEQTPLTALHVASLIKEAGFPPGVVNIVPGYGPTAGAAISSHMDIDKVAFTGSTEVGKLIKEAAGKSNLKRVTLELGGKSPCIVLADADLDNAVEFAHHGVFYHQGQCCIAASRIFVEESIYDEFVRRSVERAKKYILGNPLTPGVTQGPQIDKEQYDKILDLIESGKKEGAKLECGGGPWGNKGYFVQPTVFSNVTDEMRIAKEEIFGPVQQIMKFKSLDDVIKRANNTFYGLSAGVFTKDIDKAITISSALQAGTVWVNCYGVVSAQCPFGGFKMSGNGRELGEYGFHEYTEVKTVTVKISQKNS
IMPase inh: IMPase inhibition in cells; inhibition (IP1 accumulation), % at 46.1 µM; AID 901; 120,000 tested, under 10 active; CHO-M1 cells, IP1 accumulation, HTRF TR-FRET ratio; active = well fitted curve in the direction sought with a large enough effect in the signal ratio, not every such curve was filed as active; inconclusive = small, poorly fitted or top-dose-only effect, or a change in a side signal; inactive = no such curve, though single readings can be large or run the other way; the % refers to the signal ratio;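 note: cells stimulated with carbachol in lithium chloride buffer; higher means more IMPase inhibition seen as more IP1 and lower FRET ratio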
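Elevated IP1 in lysates lowers TR-FRET signal (665/620 ratio and 620 channel reported). Cells were CHO-M1, given carbachol (50 uM as added) plus 50mM LiCl, pH 7.4, 30 min, 37C; compounds titrated up to 46 uM; AC50 by Hill equation.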
HPGD inh: inhibitors of human 15-hydroxyprostaglandin dehydrogenase (HPGD). P15428. purified HPGD, NADH fluorescence kinetic, PGE2 substrate. Potency, µM, most hits filed as inhibitors. hit rate 4.3% among 150,000
Target sequence (P15428 whole entry, looked up): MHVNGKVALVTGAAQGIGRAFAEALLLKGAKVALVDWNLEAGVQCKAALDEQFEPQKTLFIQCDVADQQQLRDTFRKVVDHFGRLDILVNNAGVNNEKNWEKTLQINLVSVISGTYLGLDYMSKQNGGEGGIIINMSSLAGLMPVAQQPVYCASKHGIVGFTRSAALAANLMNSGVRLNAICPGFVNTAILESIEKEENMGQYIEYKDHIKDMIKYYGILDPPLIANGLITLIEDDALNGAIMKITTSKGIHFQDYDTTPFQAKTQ
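NADH formation kinetics: reaction with 30 uM PGE2 and 1 mM NAD+ (final), 20 nM enzyme, Tris-HCl pH 8 with Tween 20, after 15 min compound preincubation at room temperature. Fluorescence change, last versus first of five reads.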
Lamin A splicing: LMNA splicing modulation | hit rate 0.01% among 200,000 | Potency, µM (series often up to 46.1 µM), hits mostly inhibitors | HeLa LMNA splicing GFP/RFP minigene ratio, 48 h; active = well fitted inhibition curve with a large enough effect in the signal ratio, with a control signal flat, not every such curve was filed as active; inconclusive = small, poorly fitted or top-dose-only effect, or effect the other way, or a change in a side signal; the % refers to the signal ratio
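S3 HeLa stable clones carrying a lamin A-EGFP splicing minigene plus DsRed2 were seeded at 600 cells/well in Opti-MEM with 2% FBS, pin-dosed and incubated 48 h at 37°C. Acumen cytometry (488 nm) gave the GFP/RFP total-intensity ratio.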
A number is an active result; - = inactive; ? = inconclusive; . = no result shown; [ ] = another dose, or the depositor's remark. Hits are enriched below; roughly 10% of the tested compounds scored in any of these assays. Unless noted, calls come from the whole dose curve; as a rule, active = well fitted inhibition curve with a large enough effect (not every such curve was filed as active); inconclusive = small, poorly fitted or top-dose-only effect, or another doubt; inactive = no such curve, though single readings can be large or run the other way.

SMILES	Luc counter	PNC inhibitor	ALDH1A1 inh	IMPase inh	HPGD inh	Lamin A splicing
CCN(CC)CCCNC(=S)N1CCn2c(nc3ccccc32)C1	-	-116.4	-	.	-	-
CC1CCCN(C(=O)CSc2nnc3n(C4CCCC4)c(=O)c4ccccc4n23)C1 (stereo not given)	-	-	7.94µM	-	20µM	-
CCOC(=O)c1nn(-c2ccccc2)c(=O)c2c(NC(C)=O)scc12	-	.	?	.	.	-[9.22 µM]
Cn1c(SCc2nc3ccccc3[nH]2)nnc1-c1ccccn1	-	?	-	-	-	-
C=CCNC(=O)c1ccccc1NC(=O)c1ccccc1C	-	-100	?	-	-	-
NC(=O)C1CCN(C(=O)Cn2c(-c3cccs3)cc3ccccc32)CC1	.	.	.	.	.	-
C[C@H]1Cc2c(COc3ccccc3)nc3c(c2CO1)CN(C(=O)Cc1cccs1)CC3	-[7.66 µM]	.	-[13.5 µM]	.	-	?
COc1ccc(O[C@H]2C=C[C@@H](c3ccccc3)O[C@H]2CO/N=C2/c3cc(OC)ccc3O[C@@H](c3cccc(OC)c3)[C@H]2O)cc1	.	.	-[13.5 µM]	.	.	.
Cc1cc(O)c(C(c2ccc(F)cc2)N2CCN(c3ccccc3)CC2)c(=O)n1Cc1ccco1 (stereo not given)	.	.	.	.	.	-
O=C(N/N=C1/C[C@@H](O)[C@@H](O)[C@@H]2[C@@H]3C(=O)N(Cc4ccc5c(c4)OCO5)C(=O)[C@H]3CC[C@@H]12)OCc1ccccc1	.	.	-[13.5 µM]	.	.	.
Cc1ccc(/C=N/NC(=O)CSc2nnc(-c3ccc(Cl)cc3)n2-c2ccc(Cl)cc2)o1	-	-	10µM	.	-	-
COc1ccc(CCNS(=O)(=O)c2ccc(F)c(C(=O)Nc3ccc(Cl)cc3)c2)cc1OC	.	.	.	.	.	-
CNC(=O)c1cc2c(s1)CCCCCC2	-	?	?	-	-	-
CCCCC=O	.	.	-	.	-	.
Cc1csc(NC(=O)c2nc3nc(C)cc(C)n3n2)n1	-	-95	-	-	-	-
COc1ccccc1C(=O)Nc1ccc2nc(SCC(=O)N(C)C)sc2c1	-	-114	-	.	-	-
O=C(CN1C(=O)S/C(=C/c2cccs2)C1=O)N1CCOCC1	-	-	-	-	-	-
COc1ccc(S(=O)(=O)Cc2ccc(C(=O)N3CCN(C(=O)c4ccco4)CC3)o2)cc1	-	-	6µM	-	-	-
COc1cccc(Cn2c(=O)cnc3cnc(OC)nc32)c1	.	.	-	.	.	-
Cc1cc([N+](=O)[O-])c2c(c1C)C1C=CCC1C(c1ccccn1)N2 (stereo not given)	-	.	8.9µM	.	.	-
CN(C)c1ccc(C=NCC2COc3ccccc3O2)cc1 (stereo not given)	-	.	0.562µM	.	.	-
CSc1cccc(NCc2ccc([N+](=O)[O-])cc2)c1	-	.	35µM	.	.	-
CCOC(=O)c1c(C)[nH]c(C)c1C(=O)CN1C(=O)NC2(CCC(C)CC2)C1=O (stereo not given)	-	?	-	-	-	-
CC(C)c1ccc(NC(=S)Nc2ccc3cn[nH]c3c2)cc1	-	.	19µM	.	.	-
O=C(Cc1ccc2c(c1)CCCC2)Nc1ccccc1Br	-	-	-	-	25.1µM	-
SMILES	Luc counter	PNC inhibitor	ALDH1A1 inh	IMPase inh	HPGD inh	Lamin A splicing
COC(=O)c1ccc2nc(C)cc(Nc3ccc(N(C)C)cc3)c2c1	-	-119	?	.	-	-
COC(=O)c1nnc(C(=O)NCc2ccccc2)c2[nH]c3ccccc3c12	-	.	-	.	-	.
COc1ccc(NC(=O)N2CCCC3(CCN(C(=O)c4cccc(F)c4)CC3)C2)cc1	-	.	?	.	-	.
O=C(Nc1nc2c(s1)CCCC2)c1cccnc1	?	-	11µM	-	-	-
CCOC(=O)C1CCN(S(=O)(=O)c2ccc(-n3cnnn3)c(C)c2)CC1	-	-100.0	-	-	-	?
COc1cc(-c2cc(OC)c3c(C)oc(C)c3c(=O)c2)ccc1OC(=O)c1cccc(C)c1	.	.	.	.	.	-
CCC(Oc1ccccc1)C(=O)Nc1ccc(OCc2cc(=O)n3ccc(C)cc3n2)cc1 (stereo not given)	.	.	.	.	.	-
COc1ccc(OC)c(NC(=O)CSC2=C(C#N)C(c3ccco3)C3=C(CCCC3=O)N2)c1 (stereo not given)	-	-	?	-	-	?
O=C(NCC1CCCO1)c1ccc2c(c1)C(=O)N(C1CCCCC1)C2=O (stereo not given)	-	-	8.9µM	-	-	-
CC(=O)c1sc(N/N=C\c2ccccc2O)nc1C	-	.	-	.	.	?
COc1cccc(NC(=O)CN(C)CC(=O)Nc2ccc(C)cc2Cl)c1	-	.	11µM	.	.	-
COC(=O)c1cc(CNC(=O)c2cccc(Cl)c2Cl)ccc1OC	-	-	-	.	?	?
COc1cnn(-c2cc(Oc3ccc(C)cc3)ncn2)c(=O)c1Cl	-	-	13µM	-	-	-
CCn1cc(C(C)NC(=O)COc2ccc(Cl)cc2C)c(C)n1 (stereo not given)	-	-95	-	-	-	?
Cc1cnnn1-c1ccc(C(=O)CCl)cc1	-	-	0.891µM	-	?	-
COc1ccc(CCn2c(=O)c3ccccc3n(CC(=O)Nc3cccc(C)c3)c2=O)cc1OC	.	.	.	-	.	.
N#Cc1c(NC(=O)c2cc(-n3cnnc3)ccc2Cl)sc2c1CCCC2	-	-	12.6µM	-[1.84 µM]	-	?
CC(NC(=O)COC(=O)Cc1ccsc1)C1CC2CCC1C2 (stereo not given)	-	-	-	-	28µM	-
CC(=O)Nc1ccc(OC[C@@H](O)CNC(C)C)cc1	-	.	-	-	-	?
CCCC[C@H]1C[C@@H]1[C@@H]1N(C(C)=O)[C@H](c2cccc(OC)c2)CC12CC2	-	.	-	.	-	.
COCCn1nnnc1CN(CCc1ccccc1)Cc1cc2ccc(C)cc2[nH]c1=O	-	?	4.5µM	-	-	-
O=C(c1ccccc1)[C@@H]1O[C@H]1c1ccc(-c2ccccc2)cc1	-	.	-	-	?	.
CN(C)Cc1nc2c(c(=O)[nH]1)C1(CCCCC1)Cc1ccccc1-2	-	-	-	-	-	?
Cn1c(N=Nc2ccccc2)nc2ccccc21	0.891µM	-	-	.	-	?
COc1ccc(-c2cc([C@H](O)C3CCCCN3)c3ccccc3n2)cc1 (stereo not given in full)	-[7.66 µM]	.	?	.	?	.
SMILES	Luc counter	PNC inhibitor	ALDH1A1 inh	IMPase inh	HPGD inh	Lamin A splicing
CCCn1c(-c2ccc(F)cc2)nc2c(NCCN3CCCCC3)nc(C)nc21	-	.	?	.	?	.
COc1ccc(-c2noc(CSc3nc(N)c(-c4ccccc4)c(=O)[nH]3)n2)cc1OC	-	?	?	-	16µM	-
CC(C)NC(=O)N1CC2(CCN(C(=O)c3ccncc3)CC2)C1	-	.	-	.	-	.
CC(=O)C1=C(C)NC2=C(C(=O)c3ccccc32)C1c1ccccc1 (stereo not given)	-	.	?	.	.	-
CC1(CN2CCC(n3c(=O)[nH]c4ccccc43)CC2)OCc2ccccc2-n2cccc21 (stereo not given)	-	.	-	.	-	.
CCOC(=O)CCN1C(=O)[C@H]2[C@H]3[C@H](O)[C@H](O)C/C(=N/NC(=O)OCc4ccccc4)[C@H]3CC[C@@H]2C1=O	.	.	-[13.5 µM]	.	.	.
